Sampled rows, rich in hits. Any-hit rate of the full collection: about 13%.
HCMV inh: inhibitors of human cytomegalovirus | HFF cells, HCMV-luciferase reporter, 72 h; stronger effect = lower value | actives 4.5% (n = 410,000) | activity change, negative = inhibition, % at 57.5 µM; in the data active = activity change below about -60%; inconclusive = no clear call, values can overlap the other calls; inactive = above about -39%
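Two compound doses tested in HFFs infected with HCMV-luciferase, MOI 1 PFU/cell, 72 h at 37C. Lysate luminescence read with OneGlo; data normalized against buffer-only and 10uM Salinomycin inhibitor controls.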
Pf growth 96h: P. falciparum growth inhibition at 96 hours; P. falciparum luciferase reporter growth, 96 h; Potency, µM (highest dose often 28.7 µM), for the others: at the top dose activity change, negative = inhibition, most hits filed as inhibitors; actives 6.9% (n = 320,000); AID 504834; also: potency is read from the fitted curve at half-maximal effect
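Parasite growth measured via integrated firefly luciferase reporter in P. falciparum. Infected erythrocytes at 2% hematocrit, 0.05% parasitemia final were treated 96 hours at 37 C under 5% CO2, and luminescence was read.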
HCV inh: inhibitors of hepatitis C virus infection; Huh7.5.1 HCVcc-Cre infection, luciferase reporter, 44 h; Potency, µM (series often up to 41.8 µM), for the others: at the top dose activity change, negative = inhibition, most hits filed as inhibitors; actives 3.4% (n = 340,000); AID 651820; also: potency is read from the fitted curve at half-maximal effect
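Seed cells (1,000/well) for 4 h; treat with compound and infect with HCVcc-Cre, moi about 0.5. Incubate 44 h, then detect luciferase activity.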
Pf growth 48h: inhibits P. falciparum growth in the first generation, 48 h; actives 5.9% (n = 310,000); Potency, µM (titrated, usually from 28.7 µM), for the others: top-dose activity change, negative = inhibition, hits mostly inhibitors; P. falciparum luciferase growth in erythrocytes, 48 h; also: potency is read from the fitted curve at half-maximal effect
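Parasite viability was followed by luminescence of a genomically integrated firefly luciferase. Cultures held 0.1% parasitemia at 2% hematocrit (final), incubated under 5% CO2 at 37 C.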
* hit, by the source's call; [ ] = dose if it differs, or a comment. Unless noted, calls follow the shape of the dose curve; as a rule, active = well fitted inhibition curve with a large enough effect; inconclusive = small, poorly fitted or top-dose-only effect, or another doubt; inactive = no such curve, though single readings can be large or run the other way. % is scaled to controls: 0 for no effect and ±100 for the full control effect.

What do the screens show for `O=C(c1ccc(CSc2ccc(Cl)cc2)cc1)N1CCCC1`?
HCMV inh: -63*; Pf growth 96h: 3%; HCV inh: inconclusive; Pf growth 48h: 4%[5.75 µM]

What do the screens show for `CCOC(=O)c1c(C)oc2ncnc(Nc3ccc(OC)c(OC)c3)c12`?
HCMV inh: 9

What do the screens show for `COC(=O)c1cccc(NC(=O)c2ccccc2)c1`?
HCMV inh: 28; Pf growth 96h: 39%; HCV inh: -2%; Pf growth 48h: 38%

Results for Cn1c(CSCc2ccc(F)cc2)n[nH]c1=S ?
HCMV inh: -17; Pf growth 96h: 13µM*; HCV inh: 1%; Pf growth 48h: -7%

What do the screens show for `Cc1ccc[n+](Cc2ccc([N+](=O)[O-])cc2)c1`?
HCMV inh: -8; Pf growth 96h: -3%; HCV inh: 9%; Pf growth 48h: inconclusive

What do the screens show for `COC(=O)CC1Oc2ccc(Cl)cc2-n2cc(-c3ccc(C)cc3)nc21` (configuration not stated)?
HCMV inh: -20

What do the screens show for `CC1CCCCC1NC(=O)COC(=O)c1ccccc1NC(=O)c1ccco1` (configuration not stated)?
HCMV inh: -29; Pf growth 96h: 39%; HCV inh: 20%

How did CN1c2ccccc2N(C)C1(C)c1ccccc1 do in these assays?
HCMV inh: -93*; Pf growth 96h: 0%; HCV inh: -5%; Pf growth 48h: 2.3µM*

How did COc1ccccc1-n1c(SCC(=O)Nc2ccc(NC(C)=O)cc2)nc2c([nH]c3ccccc32)c1=O do in these assays?
HCMV inh: 82; Pf growth 96h: 13µM*; HCV inh: inconclusive; Pf growth 48h: -54%

Results for COc1ccc(S(=O)(=O)N2CCC(N3CCN(Cc4ccc(F)cc4)C(=O)C3=O)CC2)cc1 ?
HCMV inh: -9

How did CCOC(=O)c1c(-c2ccc(OC)cc2)oc2ccc(OCc3ccccc3C)cc12 do in these assays?
HCMV inh: -13

How did COc1ccc(-n2ccc(-c3nn(-c4cccc(C(F)(F)F)c4)ccc3=O)n2)cc1 do in these assays?
HCMV inh: -11; Pf growth 96h: 3.3µM*; HCV inh: inconclusive; Pf growth 48h: 7.4µM*

How did COc1cc(/C=N/Nc2nc(Nc3ccc(C)cc3)nc(-n3nc(C)cc3C)n2)cc(OC)c1OC do in these assays?
HCMV inh: 21; Pf growth 96h: 1.9µM*; HCV inh: inconclusive

Results for C(=N\Nc1nc2ccccc2[nH]1)/c1ccccn1 ?
HCMV inh: -100*; Pf growth 96h: 342%; HCV inh: -2%; Pf growth 48h: -41%

How did COC(=O)c1sccc1S(=O)(=O)N(CC(=O)NCc1ccc(C)cc1)c1ccc(C)c(C)c1 do in these assays?
HCMV inh: 4

Results for Cc1ccc(-c2csc(NC(=O)C3=COCCO3)n2)cc1 ?
HCMV inh: 42; Pf growth 96h: 175%; HCV inh: inconclusive; Pf growth 48h: 131%

Results for COC(=O)C1=C(N)Oc2cc(C)[nH]c(=O)c2C1c1cc(OC)c(OC)c(OC)c1 (configuration not stated) ?
HCMV inh: inconclusive; Pf growth 96h: -9%; HCV inh: 31%; Pf growth 48h: 10µM*

How did Cc1ccc(CSc2ncnc3ccccc23)cc1 do in these assays?
HCMV inh: -31; Pf growth 96h: 31%; HCV inh: -16%; Pf growth 48h: -5%

How did N#Cc1c[nH]n2c(NC3CCCCC3)c(-c3cccc(Cl)c3)nc12 do in these assays?
HCMV inh: -4

How did CN1CCC(N2CCN(C3CN(Cc4ccccc4)S(=O)(=O)C3)CC2)CC1 (configuration not stated) do in these assays?
HCMV inh: -22

What do the screens show for `CCOc1ccccc1C(=O)Nc1cc(C(=O)NCCc2ccccc2)ccc1Cl`?
HCMV inh: -10; Pf growth 96h: inconclusive; HCV inh: 2.5µM*; Pf growth 48h: inconclusive

How did O=C(CSc1nc2ccccc2c(=O)n1-c1ccc(F)cc1)Nc1ccc2c(c1)CCC2 do in these assays?
HCMV inh: -68*; Pf growth 96h: 9.3µM*; HCV inh: inconclusive; Pf growth 48h: 9.3µM*

What do the screens show for `CC(C)C(=O)Nc1cccc(NC(=O)c2cccc([N+](=O)[O-])c2)c1`?
HCMV inh: -10; Pf growth 96h: -15%; HCV inh: -23%; Pf growth 48h: 32%

How did COCCNS(=O)(=O)c1ccc(C2CNC(=O)C2)cc1 (configuration not stated) do in these assays?
HCMV inh: -7; Pf growth 96h: -21%; HCV inh: 8%

Results for COc1ccc(Cl)cc1NC(=O)CSc1nc2ccccc2nc1N1CCCCC1 ?
HCMV inh: 29

Results for CC(=O)NC(c1ccc(C)cc1)c1cc([N+](=O)[O-])c2cccnc2c1O (configuration not stated) ?
HCMV inh: -99*; Pf growth 96h: inconclusive; HCV inh: inconclusive; Pf growth 48h: inconclusive

Results for O=C(Nc1nc(-c2ccc(S(=O)(=O)N3CCCCCC3)cc2)cs1)c1ccccc1 ?
HCMV inh: -73*; Pf growth 96h: 1%; HCV inh: inconclusive

Results for COc1ccc(NC(=O)CN(c2ccccc2)S(=O)(=O)c2ccccc2)c(OC)c1 ?
HCMV inh: -33; Pf growth 96h: -24%; HCV inh: inconclusive; Pf growth 48h: inconclusive

How did O=C(NCc1ccccc1)N[C@H]1CC[C@@]23CCCN2C(=O)CCC[C@H]3C1Cc1ccccc1 (some centres not stated) do in these assays?
HCMV inh: 1

How did O=S(=O)(N1CCCCC1)n1c(Cc2ccccc2)nc2ccccc21 do in these assays?
HCMV inh: -36; HCV inh: 0%; Pf growth 48h: 12µM*

How did Cn1c(=O)c2c(nc(CN3CCN(Cc4ccccc4)CC3)n2Cc2cccc(Cl)c2)n(C)c1=O do in these assays?
HCMV inh: 11; Pf growth 96h: 1.2µM*; HCV inh: inconclusive; Pf growth 48h: 2.1µM*

Results for COc1cc(C2c3c(-c4c(C)cc(C)cc4O)n[nH]c3C(=O)N2CCCOC(C)C)cc(OC)c1OC (configuration not stated) ?
HCMV inh: 2

What do the screens show for `CCOC(=O)N1CCN(S(=O)(=O)c2ccc(F)c(C(=O)Nc3cc(C)cc(C)c3)c2)CC1`?
HCMV inh: 17; Pf growth 96h: inconclusive; HCV inh: inconclusive; Pf growth 48h: 8.3µM*

Results for COc1ccc(-c2[nH]ncc2N=Nc2ccccc2)cc1 ?
HCMV inh: inconclusive; Pf growth 96h: 52%; HCV inh: inconclusive; Pf growth 48h: -6%

Results for O=C(NC(C(=O)c1ccccc1)N1CCOCC1)c1ccccc1 (configuration not stated) ?
HCMV inh: 97; Pf growth 96h: 10µM*; HCV inh: 2%; Pf growth 48h: 66%

Results for COc1ccc(C(=O)c2ccc(OC)c(OC)c2)cc1OC ?
HCMV inh: -14; Pf growth 96h: 24%; HCV inh: 3%; Pf growth 48h: -8%

Results for Cc1ccc2[nH]c(CSc3nnc(NC(=O)c4ccccc4C)s3)cc(=O)c2c1 ?
HCMV inh: -74*

Results for COc1ccc(CCNC(=O)c2c[nH]c3ccc(F)cc3c2=O)cc1OC ?
HCMV inh: 14; Pf growth 96h: 0%; HCV inh: -11%; Pf growth 48h: 12µM*

Compound activity (PubChem)
